# Assay results as given in ChEMBL document CHEMBL3433997, “St. Jude Leishmania screening dataset” (2016).
# Experiments:
# Assay type in all cases: functional
# [1] = biological target: Solute carrier family 2, facilitated glucose transporter member 1 (Homo sapiens) (UniProt P11166); assay: ST_JUDE_LEISH: Cytotoxicity at 2uM final concentration against transgenic Leishmania Mexicana promastigotes LmGLUT1 that are glucose transport deficient and complemented with the human glucose transporter GLUT1. Activity is measured by DNA content using SYBR green in vitro
# [2] = biological target: Hexose transporter 1 (Plasmodium falciparum) (UniProt O97467); assay: ST_JUDE_LEISH: Cytotoxicity at 2uM final concentration against transgenic Leishmania Mexicana promastigotes LmPfHT that are glucose transport deficient and complemented with the Plasmodium falciparum hexose transporter. Activity is measured by DNA content using SYBR green in vitro
# [3] = biological target: Glucose transporter (Leishmania mexicana) (UniProt O61059); assay: ST_JUDE_LEISH: Cytotoxicity at 2uM final concentration against transgenic Leishmania Mexicana promastigotes LmGT2 that are glucose transport deficient and complemented with the L. Mexicana glucose transporter 2. Activity is measured by DNA content using SYBR green in vitro
# Sequence of Solute carrier family 2, facilitated glucose transporter member 1 (Homo sapiens) (P11166 whole entry): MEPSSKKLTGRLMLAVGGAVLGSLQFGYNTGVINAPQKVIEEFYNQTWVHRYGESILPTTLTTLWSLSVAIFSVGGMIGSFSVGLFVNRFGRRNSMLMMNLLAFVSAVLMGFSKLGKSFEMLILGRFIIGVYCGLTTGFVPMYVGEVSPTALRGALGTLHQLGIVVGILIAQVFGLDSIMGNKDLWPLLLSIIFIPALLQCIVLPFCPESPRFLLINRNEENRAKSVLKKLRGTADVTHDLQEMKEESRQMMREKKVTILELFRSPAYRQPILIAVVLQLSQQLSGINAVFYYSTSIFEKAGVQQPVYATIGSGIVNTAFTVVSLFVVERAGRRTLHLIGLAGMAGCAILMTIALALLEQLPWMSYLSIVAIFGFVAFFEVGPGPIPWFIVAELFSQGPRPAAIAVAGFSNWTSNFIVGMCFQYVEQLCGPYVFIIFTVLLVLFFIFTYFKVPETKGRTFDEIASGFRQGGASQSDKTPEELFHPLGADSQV
Structure (SMILES),inhibition [1] [%],inhibition [2] [%],inhibition [3] [%]
Cc1noc(NC(=O)c2sc3ccccc3c2O)c1C,1.04,0.61,-0.8
COc1cc2c(C3CCN(CC4CCC(NC(=O)/C=C/c5ccc(Cl)c(Cl)c5)CC4)CC3)c[nH]c2cn1 (stereo unspecified),9.19,8.02,7.96
Cc1cc(-c2nc3ccc(C(=O)NCc4ccccc4)cc3n2C2CCN(C(=O)c3ccc(-c4ccccc4)cc3)CC2)ccn1,1.02,-0.07,1.94
FC(F)(F)c1ccc2[nH]ccc(=NN=CC=Cc3ccccc3)c2c1,0.22,0.25,4.34
O=C(N[C@@H](CC1CCCCC1)C(=O)NCCc1ccc(Cl)c(Cl)c1)c1ccc(O)c(-c2ccc(Cl)c(Cl)c2)c1,0.23,0.3,1.25
O=C(Nc1ccc2ccccc2c1)c1ccc(CN2CCC(Cc3ccccc3)CC2)cc1,-2.67,-3.63,7.65
O=c1cc(N2CCCNCC2)c(Cl)nn1Cc1ccc(NS(=O)(=O)c2ccc(Oc3ccccc3)cc2)cc1,10.6,8,8.55
COc1nc2c(CCN3CC[C@H](NCc4cc(C#N)c5c(c4)CCO5)[C@H](O)C3)ccnc2cc1F,8.01,8.15,0.58
CN(C)c1ccc(Br)c(Br)c1,3.2,4.63,-1.28
Nc1ncnc2cc(-c3cccc(S(N)(=O)=O)c3)sc12,0.46,3.15,5.9
CC(C)N(Cc1ccccc1)C(=O)CN1C(=O)COc2ccc(S(=O)(=O)N3CCCCCC3)cc21,4.92,1.02,10.5
CC1CN(c2ncc(-c3ccc(CNC4Cc5ccccc5C4)cc3)cn2)CC(C)N1 (stereo unspecified),2.69,2.64,0.64
Oc1ccc(CCNc2nc(NCc3ccccc3-c3ccc(F)cc3)nc(N3CCNCC3)n2)cc1,-6.17,3.48,6.39
O=C(NCCN1CCOCC1)c1ccc(O)c(-c2cccc(C(F)(F)F)c2)c1,0.48,1.53,2.43
O=C(Nc1ccc(OC2CCN(Cc3ccc(F)cc3)CC2)cc1)c1cccs1,-0.82,0.37,-2.79
Cc1cc(N[C@@H](Cc2ccccc2)C(=O)NCc2cccc(F)c2)nc(NCCCOC(C)C)n1,0.45,1.37,1.72
O=C(Nc1cccc(CN2CCCN(Cc3ccc(O)cc3)CC2)c1)c1ccc(-c2ccccc2)cc1,1.14,0.52,-2.97
O=C(Nc1ccccc1)N1CCC(CN2CCOC(c3ccccc3)(c3ccccc3)C2)CC1,7.91,4.78,7.57
O=C(NCCCCCN1CCCN(C(=O)Nc2ccc(Cl)c(C(F)(F)F)c2)CC1)C1CC1c1ccc(Cl)c(Cl)c1 (stereo unspecified),2.42,0.79,0.24
CCCCCC(=O)N1CCOC(CCN2CCC(c3ccccc3)CC2)(c2ccc(Cl)c(Cl)c2)C1 (stereo unspecified),2.57,3.27,0.92
Cc1cccc2nc(-c3cccc(-c4cccc(NC(=O)c5ccc(=O)[nH]n5)c4)c3)[nH]c12,5.27,1.34,2.2
COc1ccc2c(c1CCNCCCCNCCc1c(OC)ccc3c1CCCC3)CCCC2,47.3,61.4,52.9
N#Cc1ccc(-c2ccc(C(=O)NCCCCN3CCC(c4cn(CCCO)c5ccccc45)CC3)cc2)cc1,2,1.61,1.21
Cc1ccc(CN2CCCCC(NC(=O)c3cc4ccccc4s3)C2)cc1 (stereo unspecified),0.16,0.49,-8.68

Structure (SMILES),inhibition [1] [%],inhibition [2] [%],inhibition [3] [%]
CCCCCCCCNCC(O)c1cc(-c2ccc(Cl)cc2)nc2cc(C)ccc12 (stereo unspecified),3.01,-0.38,-1.09
O=[N+]([O-])c1ccc(CNCCCCCCNCc2ccc([N+](=O)[O-])c3ccccc23)c2ccccc12,2.24,0.87,7.99
CC(C)C(C(=O)n1ncc2c3c(N)nc(N)nc3ccc21)C(C)C,87.4,86.9,78.4
Oc1cccc(-c2nc(-c3ccccc3)c(-c3ccc(Oc4ccc(-c5[nH]c(-c6cccc(O)c6)nc5-c5ccccc5)cc4)cc3)[nH]2)c1,1.24,2.89,1.33
COc1cc(C)nc2ccc(NC(=O)Nc3ccc([N+](=O)[O-])cc3C)cc12,3.91,2.99,3.97
CCCNCc1ccc(-c2ccc(CN(Cc3cnc(C)cn3)C(=O)c3nn(-c4ccccc4)nc3C)cc2)nc1,2.69,0.9,-6.47
CC(C)COc1ccc(Cl)cc1Cc1ccc(-c2nc3cc(F)c(F)cc3[nH]2)o1,3.02,1.87,1.02
CC1CN(c2cnn(Cc3cccc(NC(=O)Nc4cccc(C(F)(F)F)c4)c3)c(=O)c2Cl)CC(C)N1 (stereo unspecified),10.7,8.17,7.73
COc1ccc(Nc2ncc3c(-c4cccc(NC(=O)Cc5ccc(O)cc5)c4)c[nH]c3n2)cc1OC,9.41,5.77,8.19
Cc1ccc(NC(=O)Cc2noc(CC3CCCN3C(=O)N[C@@H](C)c3ccccc3)n2)cc1 (stereo partly specified),3.91,2.95,1.32
CC(=O)N1Cc2ccccc2C1=O,2.88,3.51,2.11
O=C(NC1CCC(N2CCN(c3cccc4[nH]ccc34)CC2)CC1)c1cc2cccnc2[nH]1 (stereo unspecified),12,13.2,7.93
COc1cc2ncnc(Nc3ccc(OCc4ccccc4)c(OCc4ccccc4)c3)c2cc1OC,4.65,5.44,2.69
Nc1nc(N)c2cc(N(Cc3ccccc3)Cc3ccccc3)ccc2n1,16.1,17.2,10.8
CN(C)CCCN(C)C(=O)c1cc2cc(-c3ccccc3)ccc2n1S(=O)(=O)c1ccccc1,5.31,-2.36,-0.41
Cc1cccc(-c2nn(-c3ccccc3)cc2C(=O)Nc2nnc(C)o2)c1,-1.38,-1.47,2.67
C=CCNc1cc(-c2ccccn2)nc(-c2ccccn2)n1,31.9,9.08,6.05
c1cncc(CCNCc2ccc(-c3ccc(CNC4Cc5ccccc5C4)cc3)cc2)c1,5.14,3.57,3.87
CC(=O)c1ccc(NC(=O)Nc2ccc3nccc(N4CCN(C)CC4)c3c2)cc1,1.22,1.77,1.46
CCN(CCCN1CCCCC1)c1cc(C)nc(Nc2cc(C)ccc2C)n1,-1.92,0.68,-0.58
CC(C)CNCc1ccc(-c2ccccc2CN(C(=O)NCCc2ccccc2)C2CCN(Cc3ccccc3)CC2)cc1,1.25,1.42,-0.19
COc1ccc(-c2cnc3ccc(NCc4ccc(F)cc4)nn23)cc1OC,4.06,4.1,1.96
N#Cc1cc(C(=O)c2cc(Br)ccc2O)cn(-c2cc(Cl)cc(Cl)c2)c1=O,-3.11,0.39,-3.61
COc1ccc2nccc([C@@H](O)CN3CCC(NC(=O)/C=C/c4ccnc5ccccc45)CC3)c2c1,-1.7,-1.62,-2.64

Structure (SMILES),inhibition [1] [%],inhibition [2] [%],inhibition [3] [%]
CCN(CC(C)O)C(=O)c1ccc(-c2cccc(-c3nc4cccc(C)c4[nH]3)c2)cc1 (stereo unspecified),0.34,1.63,0.11
O=c1cc(NCCC(CNCc2ccc(Br)o2)NCc2cc(Br)cc(Br)c2)[nH]c2ccccc12 (stereo unspecified),8.13,8.45,6.87
NCC1CCCN1Cc1ccc(-c2ccc(-c3nc4cc(C(F)(F)F)ccc4[nH]3)s2)cc1 (stereo unspecified),1.42,-0.28,-0.19
O=C(Nc1ccccc1Cc1ccccc1)c1ccccc1[N+](=O)[O-],-1.08,-2.27,-2.02
CC1(C)NC(N)=NC(=N)N1OCC1CCCCC1,-0.1,1.24,0.75
COc1cccc(Nc2nccc(NCC(O)c3cccc(C(F)(F)F)c3)n2)c1 (stereo unspecified),4.86,5.48,1.78
CN1CCN(Cc2cccc(-c3ccc4c(Nc5ccc(F)cc5Cl)ccnc4c3)c2)CC1,4.11,6.5,3.82
CCCN(CCC)CCCNc1ccc(C(=O)Nc2ccc(C)c(F)c2)cc1[N+](=O)[O-],76.3,74.6,74
CC(=NNC(=N)N)c1ccc2c(c1)Cc1ccccc1-2,-1.01,0.42,-1.5
CCCN(CC1CC1)c1ncc(-c2cccc(CNCCC3CCCN3C)c2)cn1 (stereo unspecified),98.4,26.8,104
Nc1nc2c(ncn2COC2COP(=O)(O)OC2)c(=O)[nH]1 (stereo unspecified),12.2,12,12.3
COc1cc(C(=O)NC2CCN(Cc3ccccc3)CC2)ccc1-c1nc2cc(Cl)c(Cl)cc2[nH]1,0.11,1.66,0.13
COc1ccc2c(N/N=C/c3ccccc3[N+](=O)[O-])cc(C)nc2c1,3.18,2.75,2.99
CCCCc1cc(NCc2ccncc2)nc(Nc2ccccc2)n1,13.6,6.01,4.07
Clc1ccc2c(NCCNc3ccnc4cc(Cl)ccc34)ccnc2c1,-0.52,-2.22,-0.13
CCn1c(-c2nonc2N)nc2c(-c3cccc(NC(=O)Nc4cccc(OC)c4)c3)ncc(OCCCN)c21,0.06,2.8,1.32
CCOC(=O)C(C)(C)Oc1ccc(C(=C2CC(C)(C)CC(C)(C)C2)c2ccc(O)cc2)cc1,4.11,2.31,3.56
COc1cc(Cl)c(C)cc1N(Cc1ccccc1-c1ccccc1)S(=O)(=O)c1ccc(C(F)(F)F)cc1,1.01,0.29,0.43
CN(C)S(=O)(=O)c1cc(-c2ccc3nccc(-c4cccc(S(N)(=O)=O)c4)c3c2)cnc1N,8.3,7.26,7.13
COc1ccc(N2CCN(CCCCNC(=O)c3ccc(/C=C/c4ccc(Cl)c(Cl)c4)cc3)CC2)c(OC)c1,-0.28,1.71,2.02
O=C(/C=C/c1cccc(Cl)c1)Nc1ccc2nc(CN3CCCC3)ccc2c1,3.42,5.45,3.23
Cc1noc(C)c1-c1ccc(C(=C2CCCCCCC2)c2ccc(O)cc2)cc1,-4.06,-2.9,5.39
CC(CO)(CO)NCc1cc2c3ccccc3c(CNC(C)(CO)CO)cc2c2ccccc12,5.4,2.65,2.67
CN(C)C(=O)c1cc(CNCc2ccccc2)ccc1-c1cccc(CNCc2ccc(-c3ccccc3)cc2)c1,0.97,3.85,3.02
